Source: PubChem BioAssay (National Center for Advancing Translational Sciences (NCATS))
Most compounds without a hit are left out; they make up all but 1.4% or so of the library.
HttQ103 aggreg = mutant huntingtin aggregation inhibition; Potency, µM (titrated, usually from 46.1 µM), most hits filed as inhibitors; PC12 HttQ103-GFP aggregates, Acumen cytometry, 40 h; AID 1688; actives 1.1% (n = 220,000); note: nearly all actives have a fitted effect of over 60% in size
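Inducible Q103 Huntingtin exon 1–GFP PC12 line, 1500 cells/well in phenol red free DMEM with 5% equine and 5% calf serum. Tebufenozide 100 nM induced expression; compounds titrated; aggregates quantified by cytometry.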
ERK EGF block = EGF-driven ERK pathway inhibition | HEK293-V1b, EGF-stimulated phospho-ERK AlphaScreen | Potency, µM (series often up to 11.5 µM), actives largely listed as inhibitors | actives 0.41% (n = 130,000); note: nearly all actives have a fitted effect of over 55% in size
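HEK293 cells stably expressing V1b receptor, serum-reduced (1% FBS) overnight, got compound for 30 min at 37C, then 25 nM EGF for 5 min. Lysate phospho-ERK read by AlphaScreen SureFire; AC50 from Hill fits.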
HTT ATP protect = protects HTT-Q103 PC12 cells, measured by ATP | PC12 HTT-Q103 induced, cytoprotection, ATP luminescence, 40 h | Potency, µM (highest dose often 56.4 µM), most hits filed as activators | actives 0.14% (n = 230,000); note: nearly all actives have a fitted effect of over 45% in size
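Rat PC12, Q103 Htt exon1-GFP fusion, ecdysone promoter; tebufenozide inducer 100 nM final; compound titration; qHTS, 1500 cells/well; ATPlite luminescent read.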
A number is an active result; [ ] = remark or other dose. Calls come from the whole dose curve; as a rule, active = well fitted curve in the direction sought with a large enough effect; inconclusive = small, poorly fitted or top-dose-only effect, or another doubt; inactive = no such curve, though single readings can be large; an effect the other way counts as inactive or inconclusive.

What do the screens show for `O=C(CN1C2=NCCCN2c2ccccc21)c1cccc(Br)c1`?
HttQ103 aggreg: 4µM; ERK EGF block: inactive; HTT ATP protect: inactive[10 µM]

How did Cc1ccccc1OCCSc1nnc(-c2ccncc2)n1C do in these assays?
HttQ103 aggreg: inactive; HTT ATP protect: inactive

What do the screens show for `Cc1cc(N)c2ccccc2n1`?
HttQ103 aggreg: inactive; ERK EGF block: inactive; HTT ATP protect: inactive

How did CCCn1c(=O)c(C(=O)Nc2ccccc2C(=O)OC)c(O)c2ccccc21 do in these assays?
HttQ103 aggreg: inactive; HTT ATP protect: inactive[0.074 µM]

How did O=C(O)C[C@H](Sc1ccccc1)c1ccccc1 do in these assays?
HTT ATP protect: inactive[10 µM]

Results for Cc1ccc(S(=O)(=O)N2c3ccccc3-c3c(ssc3=S)C2(C)C)cc1 ?
HttQ103 aggreg: inactive; ERK EGF block: 12.6µM; HTT ATP protect: inactive[10 µM]

What do the screens show for `CC(C)(C)S(=O)(=O)/C(C#N)=N/Nc1ccc(Cl)cc1`?
HttQ103 aggreg: 11µM; ERK EGF block: inconclusive; HTT ATP protect: inactive[10 µM]

Results for COc1ccc(NS(=O)(=O)c2ccc(N3CCCC3=O)cc2)cn1 ?
HttQ103 aggreg: inconclusive; ERK EGF block: inactive; HTT ATP protect: inactive

Results for CC(=O)N/N=C/c1c(C)[nH]n(-c2ccccc2)c1=O ?
HttQ103 aggreg: inconclusive; ERK EGF block: inactive; HTT ATP protect: inactive

Results for O=C(c1ccco1)N1CCN(C(=O)C(Sc2ccccc2)c2ccccc2)CC1 (configuration not stated) ?
HttQ103 aggreg: 10µM; HTT ATP protect: inactive[0.074 µM]

Results for Fc1ccc(-n2nnc(-c3cccnc3)n2)cc1 ?
HttQ103 aggreg: inactive[9.22 µM]; ERK EGF block: inactive; HTT ATP protect: inactive[10 µM]

How did CCOC(=O)C1=NOC2C3CC(C12)C1C(=O)N(CCc2ccc(OC)c(OC)c2)C(=O)C31 (configuration not stated) do in these assays?
HttQ103 aggreg: inactive[9.22 µM]; ERK EGF block: inactive; HTT ATP protect: inactive[10 µM]

Results for O=C(Nc1ccccc1)N1CCC2(CC1)CCN(C(=O)c1csnn1)CC2 ?
ERK EGF block: inactive; HTT ATP protect: inconclusive

Results for CN(c1ccccc1)S(=O)(=O)c1cccc(C(=O)Nc2nccs2)c1 ?
HttQ103 aggreg: inactive; ERK EGF block: inactive; HTT ATP protect: inactive

What do the screens show for `CCN1C(=O)[C@H]2[C@H]3[C@H](O)[C@H](O)C/C(=N/OCC(C)C)[C@@H]3CC[C@@H]2C1=O`?
HTT ATP protect: inactive[10 µM]

What do the screens show for `COc1cccc(C2CC(C(F)(F)F)n3ncc(C(=O)NC(C)(C)C)c3N2)c1` (configuration not stated)?
HttQ103 aggreg: inactive; HTT ATP protect: inactive

How did CCN1CCN(c2ccc(NC(=O)c3ccc([N+](=O)[O-])o3)cc2Cl)CC1 do in these assays?
HttQ103 aggreg: 13µM; ERK EGF block: inactive; HTT ATP protect: inactive

Results for COc1ccc(-c2nnc(NC(=O)c3ccc(S(=O)(=O)N4COCC4(C)C)cc3)o2)cc1 ?
HttQ103 aggreg: 31.6µM; HTT ATP protect: inactive

Results for CC(=O)c1cccc(NS(=O)(=O)c2ccc(N/C=C/C(=O)c3ccc(F)cc3)cc2)c1 ?
HttQ103 aggreg: inactive; ERK EGF block: inactive; HTT ATP protect: inactive[10 µM]

Results for O=C1c2cccc3c(O)ccc(c23)C(=O)N1Cc1ccccc1 ?
HttQ103 aggreg: 10µM; HTT ATP protect: inactive

How did COCC(=O)N1CCC2(CCCN(Cc3nccs3)C2)CC1 do in these assays?
ERK EGF block: inactive; HTT ATP protect: inactive

Results for CC(C)C[C@@H](CC(=O)N[C@@H](CCC(=O)O)CC(=O)O)NC(=O)[C@@H]1CNCC[C@H]1NC(=O)C[C@@H](NC(=O)C[C@H](Cc1ccccc1)NC(=O)[C@@H]1CCCC[C@H]1N)C(C)C ?
ERK EGF block: inactive; HTT ATP protect: inactive[1.9 µM]

How did CC1(C)OC(C(O)(c2cc(C(F)(F)F)cc(C(F)(F)F)c2)c2cc(C(F)(F)F)cc(C(F)(F)F)c2)C(C(O)(c2cc(C(F)(F)F)cc(C(F)(F)F)c2)c2cc(C(F)(F)F)cc(C(F)(F)F)c2)O1 (configuration not stated) do in these assays?
HTT ATP protect: inactive[10 µM]

What do the screens show for `O=C1c2cccnc2C(=O)N1Cc1ccccc1`?
HttQ103 aggreg: inactive; ERK EGF block: inactive; HTT ATP protect: inactive[10 µM]

Results for Cc1ccc2c(c1)nnn2C1CCN(S(=O)(=O)c2ccc(C(=O)O)cc2)CC1 ?
HttQ103 aggreg: inactive[9.22 µM]; ERK EGF block: inactive; HTT ATP protect: inactive[10 µM]

What do the screens show for `Cn1c(=O)c2c(nc(NCCNc3nc4c(c(=O)n(C)c(=O)n4C)n3C)n2C)n(C)c1=O`?
HTT ATP protect: inactive[10 µM]

Results for O=S(=O)(Nc1ccccc1N1CCCCC1)c1ccc(Cl)s1 ?
HttQ103 aggreg: inactive[9.22 µM]; HTT ATP protect: inactive

Results for Brc1ccc2ncnc(NCc3ccccc3)c2c1 ?
HttQ103 aggreg: 2.2µM; HTT ATP protect: inactive

How did COc1ccc(-c2nc3c(c4c2C[C@H](c2ccccc2)OC4)CN(C(=O)Nc2cccc(C#N)c2)CC3)c(C)c1 do in these assays?
HTT ATP protect: inactive[10 µM]

Results for Cc1nnc2n1N=CC=C(c1ccccc1)S2 ?
HTT ATP protect: 15.8µM

How did Cn1c(SCCOc2ccccc2Cl)nnc1-c1ccncc1 do in these assays?
HttQ103 aggreg: 0.79µM; HTT ATP protect: inactive

How did O=C(COc1cccnc1[N+](=O)[O-])c1ccc(Cl)s1 do in these assays?
HttQ103 aggreg: inactive[9.22 µM]; ERK EGF block: inactive; HTT ATP protect: inactive[10 µM]

How did CCC(=O)N1CCN(c2ccccc2NC(=O)c2ccc(-c3cccc([N+](=O)[O-])c3)o2)CC1 do in these assays?
HttQ103 aggreg: inactive; ERK EGF block: inactive; HTT ATP protect: inactive[10 µM]

What do the screens show for `CC(C)(C)CC(C)(C)c1cc(Cc2cc(C(C)(C)CC(C)(C)C)cc(-n3nc4ccccc4n3)c2O)c(O)c(-n2nc3ccccc3n2)c1`?
HttQ103 aggreg: inactive; HTT ATP protect: inactive

How did Cc1ccc(CNc2ncnc(N)c2[N+](=O)[O-])cc1 do in these assays?
HttQ103 aggreg: 4.47µM; ERK EGF block: inactive; HTT ATP protect: inactive

Results for COc1ccc(CSc2ncnc3sccc23)cc1F ?
HttQ103 aggreg: inactive; ERK EGF block: inactive; HTT ATP protect: inactive

How did CCCCn1cc(C(=O)c2cc(Br)ccc2O)cc(C#N)c1=O do in these assays?
HttQ103 aggreg: 15.8µM; HTT ATP protect: inactive

How did COc1cccc2c1C(=O)c1c(O)c3c(c(O)c1C2=O)C[C@](O)(C(C)=O)C[C@H]3O[C@@H]1C[C@H](N)[C@H](O)[C@H](C)O1 do in these assays?
ERK EGF block: inactive; HTT ATP protect: inactive

Results for C=CCSc1nnc(NC(=O)c2cccc(S(=O)(=O)N(C)c3ccccc3)c2)s1 ?
HttQ103 aggreg: 10µM; ERK EGF block: inactive; HTT ATP protect: inactive[0.074 µM]

How did Cc1ccc(Nc2c(-c3ccccn3)nc3ccc(C)cn23)cc1 do in these assays?
HttQ103 aggreg: 11.2µM; ERK EGF block: inactive; HTT ATP protect: inactive[10 µM]

How did CN(C)c1ncc2nc(-c3ccccc3)c(=O)n(CCc3ccccc3)c2n1 do in these assays?
HTT ATP protect: inactive

What do the screens show for `O=S(=O)(c1ccccc1)N1CCC2(CCCN(Cc3cc(C(F)(F)F)cc(C(F)(F)F)c3)C2)CC1`?
ERK EGF block: inactive; HTT ATP protect: inactive

How did CC1CC1C(=O)OCC(=O)Nc1ccc(N=Nc2ccccc2)cc1 (configuration not stated) do in these assays?
HttQ103 aggreg: inactive; ERK EGF block: 20µM; HTT ATP protect: inactive[10 µM]

Results for O=c1cc(-c2ccccc2Cl)oc2c([N+](=O)[O-])ccc(O)c12 ?
HTT ATP protect: inactive

What do the screens show for `CCN1CCS/C1=C/C=C/C1=[N+](CC)CCS1`?
HttQ103 aggreg: 0.5µM; ERK EGF block: inactive; HTT ATP protect: inactive[10 µM]

What do the screens show for `NS(=O)(=O)c1ccc(NC(=S)N2CCN(Cc3ccc(Cl)c(Cl)c3)CC2)cc1`?
HttQ103 aggreg: 22.4µM; ERK EGF block: inactive; HTT ATP protect: inactive
